Results taken from PubChem BioAssay (Tox21).
Inconclusive results are not listed. Calls of active or inactive are those of the source. Unless noted, calls follow the shape of the dose curve; as a rule, active = well fitted curve in the direction sought with a large enough effect in the repeat runs; inconclusive = weak or mixed curves; inactive = no such curve, though single readings can be large; an effect the other way counts as inactive or inconclusive.

Experiments:
[1] = molecular target: Nuclear receptor subfamily 1 group I member 3 (Homo sapiens) (UniProt Q14994); assay: qHTS assay to identify small molecule agonists of the constitutive androstane receptor (CAR) signaling pathway (AID 1224839);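 also: HepG2 cells stably carrying human CAR and a CYP2B6 luciferase reporter; series mostly up to about 92 µM; nearly all actives have a fitted effect of over 15% in size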
Chain of Nuclear receptor subfamily 1 group I member 3 (Homo sapiens) (Q14994 whole entry, looked up): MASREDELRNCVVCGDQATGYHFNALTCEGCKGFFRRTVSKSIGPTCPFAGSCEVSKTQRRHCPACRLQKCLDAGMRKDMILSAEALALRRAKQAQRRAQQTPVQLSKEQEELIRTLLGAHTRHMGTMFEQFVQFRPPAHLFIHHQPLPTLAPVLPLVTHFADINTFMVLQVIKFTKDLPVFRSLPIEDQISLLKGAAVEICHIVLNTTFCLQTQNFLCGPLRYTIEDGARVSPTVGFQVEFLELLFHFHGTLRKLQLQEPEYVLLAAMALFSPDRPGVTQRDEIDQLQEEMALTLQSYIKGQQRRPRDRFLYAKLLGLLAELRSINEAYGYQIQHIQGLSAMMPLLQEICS
How it was run: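 Using human hepatoma HepG2 cells engineered with hCAR and a CYP2B6-2.2kb reporter, 15-concentration compound series were incubated 24 h alongside PK11195 at 0.75 uM final, with luminescence quantified afterwards.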

[2] = qHTS assay to identify small molecule antagonists of the estrogen related receptor signaling pathway with the pleiotropic PPARgamma coactivator (PGC) from Tox21 10K library - cell viability counter screen (AID 1224840; active = well fitted cell-killing curve with a large enough effect in the repeat runs, not every such curve was filed as active; also: nearly all actives have a fitted effect of over 40% in size)
How it was run: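 Fluorescence read-out of CellTiter-Fluor viability reagent, added after cells had been exposed to compound in DMSO for 17.5 h at 37 C; 30 min development at 37 C/5% CO2. Cells: PGC/ERR line, 2,000/well.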

[3] = qHTS assay to identify small molecule agonists of the hypoxia (HIF-1) signaling pathway - cell viability counter screen (AID 1224844; calls by dose curve; also: nearly all actives have a fitted effect of over 50% in size)
How it was run: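 CellTiter-Glo luminescence read-out, 30 min RT, taken in the same wells as the beta-lactamase HRE reporter assay; HRE-bla ME-180 cells, 0.5% dialyzed FBS, 17 hr compound treatment at 37C, 5% CO2.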

[4] = qHTS assay to identify small molecule agonists of H2AX (AID 1224845; active = well fitted activation curve with a large enough effect in the signal ratio in the repeat runs, not every such curve was filed as active; the % refers to the signal ratio)
How it was run: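 Wild-type CHO-K1 cells, plated overnight, exposed 3hr at 37C to 15 concentrations (0.76% DMSO final). Lysed, then HTRF anti-pH2AX (S139) cryptate and anti-H2AX-d2 antibodies, 24 hr room temperature; 665/620 nm emission read.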

[5] = qHTS assay to identify small molecule agonists of the hypoxia (HIF-1) signaling pathway (AID 1224846; active = well fitted activation curve with a large enough effect in the signal ratio in the repeat runs, not every such curve was filed as active; the % refers to the signal ratio)
How it was run: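 Beta-lactamase FRET read-out (CCF4-AM substrate) from ME-180 cells carrying an HRE-driven bla reporter, after 17 hrs compound exposure at 37C/5% CO2. Cells were seeded at 2,000 per well in 0.5% dialyzed FBS medium and preincubated 5 hrs.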

[6] = qHTS assay to identify small molecule agonists of H2AX - cell viability counter screen (AID 1224847; calls by dose curve; also: top concentration of the series differs between compounds; nearly all actives have a fitted effect of over 30% in size)
How it was run: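 After overnight plating of 1000 CHO-K1 cells per well, a 15-concentration compound series was applied for 3 hr at 37C. Luminescence from CellTiter-Glo, read following 30 min at room temperature, reflected cell viability.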

[7] = qHTS RealTime-Glo MT Cell Viability Assay in HepG2 cells - 24 hour (AID 1224867); also: nearly all actives have a fitted effect of over 50% in size
How it was run: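 Cells + NanoLuc/prosubstrate dispensed (600 cells/well) → 5 h at 37 C/5% CO2 → compounds in DMSO transferred → 40 h incubation at 37 C, luminescence read at 0, 8, 16, 24, 32, 40 h.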

[8] = A CellTox Green Cytotoxicity Assay to monitor cytotoxicity in HEK293 cells - 0 hour (AID 1224869); also: nearly all actives have a fitted effect of over 50% in size
How it was run: (§1)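 Read-out: fluorescence of a cell-impermeant cyanine dye staining DNA of dead cells, proportional to cytotoxicity. HEK293, 600 cells/well with reagent, compound (23 nL DMSO) added after 5 h; reads at 0, 8, 16, 24, 32, 40 h.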

[9] = qHTS RealTime-Glo MT Cell Viability Assay in HepG2 cells - 40 hour (AID 1224870); also: nearly all actives have a fitted effect of over 50% in size
How it was run: (§2)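 HepG2 cells (600/well) mixed with RealTime-Glo MT reagent, settled 5 h at 37 C/5% CO2 before compound addition. Nonlytic NanoLuc luminescence from viable-cell prosubstrate reduction read repeatedly during 40 h treatment at 37 C.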

[10] = A CellTox Green Cytotoxicity Assay to monitor cytotoxicity in HEK293 cells - 40 hour (AID 1224871); also: nearly all actives have a fitted effect of over 45% in size
How it was run: as §1

[11] = qHTS RealTime-Glo MT Cell Viability Assay in HepG2 cells - 8 hour (AID 1224873); also: nearly all actives have a fitted effect of over 55% in size
How it was run: as §2

[12] = qHTS RealTime-Glo MT Cell Viability Assay in HEK293 cells - 40 hour (AID 1224874); conditions: RealTime-Glo luminescence; max response: hits give low values; also: nearly all actives have a fitted effect of over 50% in size
How it was run: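 Luminescence readout at each listed time point; HEK293, 600 cells/well, RealTime-Glo MT reagent added with cells; compounds pinned (23 nL in DMSO) after 5 h at 37 C; continuous culture at 37 C.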

[13] = qHTS RealTime-Glo MT Cell Viability Assay in HEK293 cells - 32 hour (AID 1224868)
How it was run: (§3)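 Tox21 10K qHTS, HEK293, 600 cells/well, RealTime-Glo reagent co-dispensed with cells; 5 h preincubation, compound by pintool, 37 C, luminescence at 0–40 h.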

[14] = qHTS RealTime-Glo MT Cell Viability Assay in HEK293 cells - 16 hour (AID 1224872)
How it was run: as §3

[15] = A CellTox Green Cytotoxicity Assay to monitor cytotoxicity in HEK293 cells - 24 hour (AID 1224875); also: series mostly up to about 77 µM; nearly all actives have a fitted effect of over 45% in size
How it was run: as §1
% is scaled to controls: 0 for no effect and ±100 for the full control effect.

OC[C@H]1O[C@@H](O[C@@H]2[C@@H](CO)O[C@](O)(CO)[C@H]2O)[C@H](O)[C@@H](O)[C@H]1O
inactive: Potency [1] | outcome [2] | outcome [3] | outcome [4] | outcome [5] | outcome [6] | outcome [7] | Potency [8] | outcome [9] | Potency [10] | outcome [11] | max response [12] 1.5%

CC(N)CCCC(C)(C)O (stereo not drawn)
inactive: Potency [1] | outcome [2] | outcome [3] | outcome [4] | outcome [6] | outcome [7] | Potency [13] | Potency [8] | outcome [9] | Potency [10] | Potency [14] | outcome [11] | max response [12] 10% | Potency [15]

CN(C)CC/C=C1/c2ccccc2COc2ccc(CC(=O)O)cc21
inactive: Potency [1] | outcome [2] | outcome [3] | outcome [4] | outcome [5] | outcome [6] | Potency [8] | Potency [10] | Potency [15]

C[C@H]1[C@@H](c2ccccc2)NC(=O)N1C
inactive: Potency [1] | outcome [2] | outcome [4] | outcome [5] | outcome [6] | outcome [7] | Potency [13] | Potency [8] | outcome [9] | Potency [10] | Potency [14] | outcome [11] | max response [12] -8.69% | Potency [15]

CC(C)OC(=O)OCOP(=O)(CO[C@H](C)Cn1cnc2c(N)ncnc21)OCOC(=O)OC(C)C
inactive: Potency [1] | outcome [2] | outcome [5] | outcome [6] | outcome [7] | Potency [13] | Potency [8] | outcome [9] | Potency [10] | max response [12] 2.48% | Potency [15]

COC(=O)c1cccc(Cl)c1
inactive: Potency [1] | outcome [2] | outcome [3] | outcome [4] | outcome [5] | outcome [7] | Potency [13] | Potency [8] | outcome [9] | Potency [10] | Potency [14] | outcome [11] | max response [12] 11% | Potency [15]

O=C1NC(c2ccccc2)(c2ccccc2)C(=O)N1COP(=O)(O)O
inactive: Potency [1] | outcome [2] | outcome [3] | outcome [4] | outcome [5] | outcome [6] | outcome [7] | Potency [8] | outcome [9] | Potency [10] | Potency [14] | outcome [11] | max response [12] -5.37% | Potency [15]

CC(=O)c1cc(C)oc1C
inactive: Potency [1] | outcome [2] | outcome [3] | outcome [4] | outcome [5] | outcome [6] | outcome [7] | Potency [13] | Potency [8] | outcome [9] | Potency [10] | outcome [11] | max response [12] -0.494%

COC(=O)CCCCC(=O)O
inactive: Potency [1] | outcome [2] | outcome [3] | outcome [4] | outcome [5] | outcome [6] | outcome [7] | Potency [8] | outcome [9] | Potency [10] | Potency [14] | outcome [11] | max response [12] 8.26% | Potency [15]

CCCCCCCCCCCCCCC(=O)NC(CO)CCCCCCCCCCCCCC (stereo not drawn)
inactive: Potency [1] | outcome [2] | outcome [3] | outcome [4] | outcome [5] | outcome [7] | Potency [13] | Potency [8] | outcome [9] | Potency [10] | Potency [14] | outcome [11] | max response [12] 5.76% | Potency [15]

CN(C)CCCCl
inactive: Potency [1] | outcome [2] | outcome [3] | outcome [4] | outcome [5] | outcome [6] | outcome [7] | Potency [8] | outcome [9] | Potency [10] | Potency [14] | outcome [11] | max response [12] 0.853% | Potency [15]

N#CCC(=O)NN
inactive: Potency [1] | outcome [2] | outcome [3] | outcome [4] | outcome [5] | outcome [6] | outcome [7] | Potency [13] | Potency [8] | Potency [10] | outcome [11] | max response [12] 1.05% | Potency [15]

C=CCCCC
inactive: Potency [1] | outcome [2] | outcome [3] | outcome [4] | outcome [5] | outcome [6] | outcome [7] | Potency [13] | Potency [8] | Potency [10] | Potency [14] | outcome [11] | max response [12] 10.8% | Potency [15]

CCCC(CC)c1ccccc1 (stereo not drawn)
inactive: Potency [1] | outcome [2] | outcome [3] | outcome [4] | outcome [5] | outcome [6] | outcome [7] | Potency [13] | Potency [8] | Potency [10] | Potency [14] | max response [12] 11.4% | Potency [15]

NCC1(Cc2noc(=O)[nH]2)CCCCC1
inactive: Potency [1] | outcome [2] | outcome [3] | outcome [4] | outcome [5] | outcome [6] | outcome [7] | Potency [13] | Potency [8] | outcome [9] | Potency [10] | Potency [14] | outcome [11] | Potency [15]

Cc1ccnc(N)c1
inactive: Potency [1] | outcome [2] | outcome [3] | outcome [5] | outcome [6] | outcome [7] | Potency [13] | Potency [8] | outcome [9] | Potency [10] | Potency [14] | outcome [11] | max response [12] -4.39%

CC(Oc1cc(Cl)ccc1Cl)C(=O)O (stereo not drawn)
inactive: Potency [1] | outcome [2] | outcome [3] | outcome [4] | outcome [5] | outcome [7] | Potency [13] | Potency [8] | Potency [10] | Potency [14] | outcome [11] | max response [12] -5.27% | Potency [15]
